One may read the viability as a read-out of living cells in per cent, often relative to untreated cells.

About 5,100 (6%) of roughly 85,000 compounds were called active. This is one part of a sample in which actives are shown more often than they occur. Values without a mark were called inactive.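 Rule for the calls: active = viability at or below 40%; inactive = viability above 40%.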

The source of these data is PubChem BioAssay AID598 (SRMLSC, 2007).

The experiment in a line: H69AR cell viability reduction – human, 86K library, primary screen (AID 598).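 Note: multidrug resistant small cell line overexpressing MRP-1 efflux transporter; 100% = mean luminescence of untreated control wells.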 The conditions noted are these: H69AR lung tumor viability, ATP luminescence, 72 h; at 10 µM; hits give low values.
Take `CC(C)c1ccc(-c2noc(C3CCCN(S(C)(=O)=O)C3)n2)cc1` (configuration not stated): the viability was 106%.
As to `Cc1cc(SCC(=O)c2ccccc2)nc(SCC(=O)c2ccccc2)n1`, the viability is 72.1%.
As for `C#CCNc1nc(C(C)C)nc2c1nnn2Cc1ccccc1F`, the viability is 104%.
With `Cn1c2c(c(=O)n(C)c1=O)C(c1cccc([N+](=O)[O-])c1)Nc1ccccc1O2` (configuration not stated), the viability was 88.5%.
With `O=C(Nc1ccc2ccccc2c1)Nc1ccc2snnc2c1`, the viability was 7.33% (active).
As to `Cc1cccc(Nc2ccccc2C(=O)NCc2ccco2)c1C`, the viability was 15.7% (active).
The result for `Cc1cc(=O)oc2ccc(OCC(=O)O)cc12` reads 97.4%; that for `Cc1ccc(NC(=O)CCN2CCc3ccccc3C2)cc1`, 79.4%.
The result for `NC1=NC(=O)C2(COC(c3ccccc3Cl)OC2)S1` (configuration not stated) reads 92.6%; that for `COC(=O)NC1(C(F)(F)F)NC(=O)N(C2CCCCC2)C1=O` (configuration not stated), 103%.
The result for `COc1ccc(C2C(C(=O)N3CCN(c4ccc(OC)cc4)CC3)c3ccccc3C(=O)N2C)cc1` (configuration not stated) reads 32.2% (active); that for `COc1cc(NS(=O)(=O)c2ccc(NC(C)=O)cc2)cc(OC)c1`, 90.3%; that for `COc1ccc(-c2c3c(=O)n(C)c(=O)n(C)c3cn2-c2cccc(OC)c2)cc1`, 71.5%.
As for `CCOC(=O)c1sc(C)c2c1NC(C)(c1cccc3ccccc13)NC2=O` (configuration not stated), the viability was 103%.
The result for `CC1CN(S(=O)(=O)c2ccccc2)C(C)CN1S(=O)(=O)c1ccccc1` (configuration not stated) reads 101%.
Turning to `CN(C)S(=O)(=O)c1ccc(NC(=O)COC(=O)c2n[nH]c3ccccc23)cc1`, the viability is 78.6%.
In the case of `O=c1c2ccccc2nc(CSc2nnnn2-c2ccccc2)n1-c1ccccc1`, the viability was 15.1% (active).
The result for `O=C(Nc1cc2ccccc2oc1=O)C1CCCCC1` reads 98.1%.
The result for `CC(=O)c1cc2c(cc1NC(=O)CN1CCCCCC1)OCO2` reads 79.5%; that for `CC1=NN(c2cccc(Cl)c2)C(=O)C12CC(C)=C(C)CS2` (configuration not stated), 26.9% (active).
The result for `CCOc1cccc(NC(=O)Cn2nc(-c3ccc4c(c3)OCCO4)ccc2=O)c1` reads 69.3%; that for `N#Cc1ccc(CSc2nnc(-c3ccccn3)n2-c2ccc(Cl)cc2)cc1`, 62%; that for `CCOc1cc(C(=S)N2CCOCC2)ccc1O`, 85.1%.
Take `Cc1ccsc1C(C(=O)NC1CCCCC1)N(C(=O)Cc1cccs1)C1CC1` (configuration not stated): the viability is 25.5% (active).
Turning to `Cc1cccc(NC(=O)N(Cc2cc3cc(C)cc(C)c3[nH]c2=O)CC2COCCO2)c1` (configuration not stated), the viability was 47%.
The result for `COc1ccc(N2CCN(CCNC(=O)CCN3C(=O)COc4ccccc43)CC2)cc1` reads 86.1%; that for `CCOC(=O)c1cc2c(ccn2C)n1CC(=O)N1CCC(C)CC1`, 88.5%; that for `Cn1c(=O)c2cn(-c3cccc4ccccc34)cc2n(C)c1=O`, 47.3%.
In the case of `Cc1cc(NC(=O)Cn2nc(C(F)(F)F)c3c2CCCC3)no1`, the viability is 35.8% (active).
The result for `COc1ccc(N2CCN(Cc3ccc(Br)s3)CC2)cc1` reads 65.6%; that for `Cn1c(=O)c2c(nc(N3CCCCCC3)n2CC(O)COc2ccc(Cl)cc2)n(C)c1=O` (configuration not stated), 28.2% (active); that for `CO/N=C(/CS(=O)(=O)c1ccc(Br)cc1)c1ccc(OC)cc1`, 31.4% (active).
As for `COn1c(=O)c(=O)n(OC)c2ccccc21`, the viability is 97.1%.
The result for `O=C(CN1CCOCC1)Nc1cc(Cl)ccc1Cl` reads 93.4%; that for `CC(C)c1cc(C(=O)O)n[nH]1`, 102%; that for `CCCc1nc2sc3c(c2c(=O)n1NC(=O)CCCl)CCCC3`, 36% (active).
Turning to `CCC(c1nnnn1Cc1ccco1)N(CCc1ccccc1)Cc1cc2ccc(OC)cc2[nH]c1=O` (configuration not stated), the viability is 23.2% (active).
The result for `CCCCOc1ccc(CSC(=N)N)cc1[N+](=O)[O-]` reads 5.08% (active); that for `COC(=O)c1ccccc1NC(=O)CN(Cc1ccc(Cl)cc1)S(C)(=O)=O`, 60.9%; that for `COc1cc(C2CC(=O)c3cnc(NC(C)=O)nc3C2)cc(OC)c1OC` (configuration not stated), 74%.
Consider `Cc1[nH]n(-c2ccc(Cl)cc2)c(=O)c1/C=N/n1c(C)nc2ccccc2c1=O`, for which the viability was 50.4%.
For `Cc1ccc(CN(C(=O)c2sc3ccccc3c2Cl)C2CCS(=O)(=O)C2)cc1` (configuration not stated), the viability is 18.5% (active).
For the compound `CCCCCN1CC(O)=C(c2ccccc2)C1=N`, the viability was 88.7%.
For `C=C(Cl)COC(=O)C1C2C=CC(C2)C1C(=O)O` (configuration not stated), the viability was 101%.
Take `Cc1cccn2c(=O)c(/C=C(\C#N)S(=O)(=O)c3ccc(Cl)cc3)c(N3CCC(C(N)=O)CC3)nc12`: the viability is 82.2%.
Take `O=C(Nc1ccc2oc(-c3ccc4ccccc4c3)nc2c1)c1cccs1`: the viability is 2.65% (active).
Consider `COc1ccc(C2C(C(C)=O)=C(O)C(=O)N2Cc2cccnc2)cc1` (configuration not stated), for which the viability was 99.2%.
The result for `O=C(Nc1nnc(SCc2ccccc2)s1)c1ccco1` reads 96%; that for `CCOC(=O)c1c(C)oc2ccc(OCC(=O)N(CC)CC)cc12`, 38.9% (active).
The result for `COC(=O)C1=C(C(=O)OC)C2(OC1c1ccc(Br)cc1)C(=O)c1ccccc1C2=O` (configuration not stated) reads 106%; that for `CC1Cc2ccccc2N1C(=O)c1cc2sccc2n1Cc1ccccc1` (configuration not stated), 90.3%.
The result for `CCOC(=O)N1CCN(C(=O)COc2ccc(Br)cc2)CC1` reads 104%; that for `CCOC(=O)c1sc(NC(=O)c2ccncc2)nc1C`, 96.2%; that for `Cc1ccc(C(C(=O)NC2CCCCC2)N(C(=O)c2csnn2)C2CC2)o1` (configuration not stated), 95.7%.
Take `COc1cccc(OCCOc2cccc(/C=N/n3cnnc3)c2)c1`: the viability was 84.3%.
Take `CCn1nc(C)c(NC(=O)/C=C/c2ccc(OC)c(COc3ccc(Br)cc3)c2)c1C`: the viability was 28.8% (active).
The result for `CCOC(=O)Cc1csc(NC(=O)Nc2ccccc2)n1` reads 96.7%.
In the case of `Cc1ccc(NC(=O)Nc2ccc3oc(C)nc3c2)cc1`, the viability was 74.5%.
The result for `COc1ccc(CN2CCCCC2C)cc1OC` (configuration not stated) reads 105%; that for `Oc1c(C(c2ccccn2)N2CCOCC2)ccc2cccnc12` (configuration not stated), 79.3%; that for `Cc1cccc(C2c3c(n(C)c(=O)n(C)c3=O)N=C3c4ccccc4C(=O)C32)c1` (configuration not stated), 4.39% (active).
As for `CCC(=O)Nc1ccc(S(=O)(=O)NCC2CCCO2)cc1` (configuration not stated), the viability was 90.7%.
Turning to `COc1ccc(Br)cc1CN1CCN(C(=O)c2cccc(OC)c2OC)CC1`, the viability is 70.4%.
Regarding `Cc1ccc(C(=O)NCC2CCCO2)o1` (configuration not stated), the viability is 93.7%.
As to `O=C(NCC(=O)N(Cc1cccs1)C(C(=O)NC1CCCCC1)c1ccco1)c1cccs1` (configuration not stated), the viability is 82.2%.
The result for `CCOC(=O)N1CCN(S(=O)(=O)c2ccc(C(=O)Nc3ccc(F)cc3F)cc2)CC1` reads 20.4% (active); that for `Cc1ccc(Nc2nnc(SCc3ccccc3)s2)cc1`, 98.2%; that for `C/C(=N\NC(=O)c1ccc(C)cc1)C1C(=O)c2ccccc2C1=O`, 78.5%.
The result for `CCCc1nc2ccccc2c(C(=O)OCc2nnc(-c3cc(OC)c(OC)c(OC)c3)o2)c1CC` reads 50.2%.
The result for `CN(C)c1ccc(CNC2C3CC4CC(C3)CC2C4)cc1` (configuration not stated) reads 99.4%.
On to `CN(c1nc2ccccc2n2c(-c3ccco3)nnc12)S(=O)(=O)c1ccccc1`, for which the viability is 96.1%.
For the compound `CCNC(=O)NC(=O)C(C)OC(=O)c1cc(S(=O)(=O)N2CCCCCC2)ccc1OC` (configuration not stated), the viability is 84.3%.
For the compound `Cc1cc(NC(=O)CCC(=O)N(CC(=O)NCC2CCCO2)c2ccccc2C)no1` (configuration not stated), the viability is 100%.
Consider `Clc1ccc(Nc2nc(-c3cccs3)cs2)nc1`, for which the viability was 31.8% (active).
The result for `Cc1nc2ccccc2n1C(=O)N1CCOCC1` reads 82.5%.
The result for `CCCCCc1ccc(-c2ccc(C(=O)O)cc2)nc1` reads 35.7% (active).
The result for `CC(C)(C)c1ccc(OC2=CS(=O)(=O)c3ccccc32)cc1` reads 88%.
As for `O=C(CC(NCCN1CCOCC1)C(=O)O)Nc1cccc(Cl)c1` (configuration not stated), the viability was 94.2%.
The result for `COc1ccc(C(=O)Nc2nc(-c3ccc(S(=O)(=O)N4CCOCC4)cc3)cs2)cc1` reads 58%; that for `CC(=O)OC(C(=O)NC1CCCCC1)c1ccccc1` (configuration not stated), 92.1%.
The result for `CCOc1ccc(C2C(C(=O)O)c3ccccc3C(=O)N2CCN2CCOCC2)cc1` (configuration not stated) reads 85.1%; that for `CC(C)c1nc(N2CCOCC2)c(C#N)c2c1COC(C)(C)C2`, 79.6%.
The result for `CCC(c1nnnn1C(C)(C)C)N(Cc1cc2cccc(C)c2n2nnnc12)C1CCCC1` (configuration not stated) reads 78.9%; that for `CCOc1nc(-c2ccc(OC)cc2)ccc1-c1noc(-c2cc(OC)c(OC)c(OC)c2)n1`, 13.9% (active).
For the compound `CS(=O)(=O)Nc1ccc(C(=O)N2CCCC2)cc1`, the viability is 89.1%.
On to `O=C(O)c1ccc(COCC(F)(F)F)cc1`, for which the viability is 98.2%.
The result for `Cc1ccccc1-n1c(SCC(=O)NCc2cccs2)nnc1-c1ccncc1` reads 89.8%; that for `COc1cc(C(=O)OC(C)C(=O)NCC2CCCCC2)cc(NC(=O)c2ccco2)c1OC` (configuration not stated), 13.1% (active); that for `Cc1ccc(OCc2nnc(NC(=O)OCC(C)C)s2)cc1`, 102%.
The result for `CC1=CC(C)(C)NC(=S)N1c1ccccc1` reads 98.5%; that for `COc1ccc(C(=O)N2CC3(C)CC2CC(C)(C)C3)cc1OC` (configuration not stated), 88.7%.
The result for `CCOC(=O)/C(C#N)=C\c1c(C)cc(C)c(COC(C)=O)c1C` reads 95.1%; that for `OC(COc1cccc2ccccc12)CN1CCN(c2ccccn2)CC1` (configuration not stated), 86.3%.
With `CCOC(=O)C1C(=O)NCC1c1ccccc1` (configuration not stated), the viability was 99.9%.
The result for `COCC(=O)Nc1ccc(Br)cc1` reads 101%; that for `COc1ccc(C2CC(c3ccccc3)Nc3ncnn32)cc1` (configuration not stated), 90.5%; that for `CSc1nc(-c2ccco2)nn1C(=O)CCc1ccccc1`, 94.3%.
